Reference: PubChem BioAssay (NCI)
Compounds without any hit were thinned out: in the full panel of roughly 83,000, 20% have a hit.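 Single-dose data. Exposure time 48 hours. Values below 10 considered active.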 Values without a mark were called inactive. The source made the active and inactive calls.

Legend:
Assay in all cases: NCI-60 one-dose screen, 48 h (100 = growth as untreated, 0 = no growth, -100 = all killed)
Conditions in all cases: 10 µM unless noted
[1] = test system: NCI-H23 lung
[2] = test system: NCI-H226 lung
[3] = test system: NCI-H322M lung
[4] = test system: HOP-62 NSCLC
[5] = test system: NCI-H460 lung
[6] = test system: HOP-92 NSCLC
[7] = test system: NCI-H522 lung
[8] = test system: A549/ATCC NSCLC
[9] = test system: 786-0 renal
[10] = test system: COLO 205 colon
[11] = test system: DU-145 prostate
[12] = test system: K-562 leukemia
[13] = test system: MALME-3M melanoma
[14] = test system: MDA-MB-231 breast
[15] = test system: RXF 393 renal
[16] = test system: SF-268 CNS
[17] = test system: SF-295 CNS
[18] = test system: SF-539 CNS
[19] = test system: UACC-257 melanoma
[20] = test system: M14 melanoma

SMILES	growth [1]	growth [2]	growth [3] [%]	growth [4]	growth [5]	growth [6]	growth [7]	growth [8]	growth [9]	growth [10]	growth [11]	growth [12]	growth [13]	growth [14]	growth [15]	growth [16]	growth [17]	growth [18]	growth [19]	growth [20]
COc1cc(/C=N/NC(=O)c2ccc(-n3cc(-c4ccccc4)nn3)cc2)cc(OC)c1OC	59.1%	32.5%	60.6	71.7%	41.5%	86.9%	68.3%	81.2%	93.8%	56.7%	56.9%	60.6%	-1.82% (active)	78.2%	68.7%	57.9%	88%	53.2%	53.9%	26.6%
CC1(C)CC[C@]23CC[C@]4(C)[C@H](CC[C@@H]5[C@@]6(C)CCNCC(C)(C)[C@@H]6CC[C@]54C)[C@H]2[C@H]1OC3	95.6%	96.7%	99.8	97%	23.7%	98.9%	90.1%	79.3%	101%	-21% (active)	98.5%	16.9%	104%	96.6%	101%	111%	108%	99.5%	92.5%	92.8%
Clc1ccc2nn3c4ccccc4c(OCCN4CCOCC4)nc3c2c1	87.1%	94.6%	84.4	90.6%	99.9%	72.9%	74.5%	91.8%	80.9%	90%	98.9%	88.2%	134%	81.4%	79.3%	91.8%	93.9%	91.6%	107%	122%
NS(=O)(=O)c1ccc(C(=O)N=Nc2c(O)[nH]c3ccc(Cl)cc23)cc1	98.3%	103%	104	100%	106%	103%	89.3%	104%	102%	120%	102%	98.3%	90.3%	98.7%	109%	91.9%	98.7%	96.4%	103%	102%
C/C(=C(\c1ccc(OCCN2CCCCCC2)cc1)c1ccc(OC(=O)c2ccccc2)cc1)c1ccc(Cl)cc1	46.7%	87.5%	71.7	71.7%	3.62% (active)	56.2%	51%	39.1%	21.8%	4.38% (active)	66.1%	-4.61% (active)	17.3%	51.1%	19%	43.1%	44.4%	58.5%	-7.06% (active)	0.53% (active)
COc1ccc(C(c2cc(OC)c(OC)c(OC)c2)N2CCCCC2)cc1 (stereo not given)	59.3%	55.5%	47.9	29.8%	19.4%	44.1%	19.9%	49.1%	38.8%	16.1%	64.2%	18%	55.3%	53.1%	26%	47.2%	18.7%	27.7%	54.9%	23.3%
COC(=O)c1ccc2cc(OC)c(OC)cc2c1	102%	97.6%	108	107%	108%	94.4%	98.9%	77.4%	91.9%	122%	116%	115%	117%	127%	97%	114%	70.4%	116%	103%	110%
CN1CCN(c2ccc(NC3=CC(=O)c4ncncc4C3=O)cc2)CC1	-43.5% (active)	-47.7% (active)	10.8	-87.5% (active)	-24.4% (active)	-61.7% (active)	-56.7% (active)	-7.95% (active)	-50.5% (active)	-69.8% (active)	-89.1% (active)	-22.1% (active)	-98.4% (active)	-15.1% (active)	-94.8% (active)	-46.3% (active)	-96.1% (active)	-96.1% (active)	-81.5% (active)	-81.8% (active)
